Most compounds without a hit are left out; they make up all but 12% or so of the library.
Sfp PPTase inh – qHTS Assay for Inhibitors of Bacillus subtilis Sfp phosphopantetheinyl transferase (PPTase); 4'-phosphopantetheinyl transferase ffp (Bacillus subtilis), Q9F4F7; Biochemical Sfp PPTase activity, qHTS; Potency, µM, inactives show largest response in the series, negative = inhibition, usual class: inhibitors; 3.5% of 310,000 active;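 also: the enzyme is Sfp with the accession as filed and its product quenches rhodamine fluorescence; 0% = enzyme reaction without inhibitor and -100% = no enzyme wells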
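After 15 min at room temperature with compound, 15 nM Sfp received 5 uM rhodamine-CoA plus 12.5 uM BHQ-2-ybbR (50 mM Hepes pH 7.6, 10 mM MgCl2). Rate came from the fluorescence difference over 30 min, ex 525/em 598 nm.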
BAZ2B inh – qHTS Assay for Inhibitors of BAZ2B; Bromodomain adjacent to zinc finger domain protein 2B (Homo sapiens), Q9UIF8; AlphaScreen BAZ2B-H3K14Ac peptide displacement; Potency, µM (highest dose often 114 µM), without a hit: at the top dose activity change, negative = inhibition, actives largely listed as inhibitors; 4.4% of 360,000 active; also: % is scaled to controls: 0 for no effect and ±100 for the full control effect; nearly all actives have a fitted effect of over 60% in size
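Inhibition is scored as reduced AlphaScreen emission. The BAZ2B/b-H3(5-23)K14Ac complex (50 nM each) in PBS pH 7.4, 0.01% Tween-20 meets compound (up to 110 uM) for 30 min at RT before bead addition.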
HP1b binding inh – HTS for Inhibitors of HP1-beta Chromodomain Interactions with Methylated Histone Tails; AID 540317, 2011; Chromobox protein homolog 1 (Homo sapiens), P83916; 0.56% of 390,000 active; Potency, µM (series often up to 114 µM), inactives show at the highest dose activity change, negative = inhibition, hits mostly inhibitors; AlphaScreen HP1-beta / biotin-H3K9me3 peptide binding; also: nearly all actives have a fitted effect of over 70% in size
Target sequence (P83916 whole entry, looked up): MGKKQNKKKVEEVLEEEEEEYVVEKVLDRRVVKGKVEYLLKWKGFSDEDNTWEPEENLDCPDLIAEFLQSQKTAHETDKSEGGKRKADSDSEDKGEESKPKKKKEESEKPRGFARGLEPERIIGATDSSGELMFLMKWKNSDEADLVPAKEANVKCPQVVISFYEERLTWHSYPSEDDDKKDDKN
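Compound inhibition of the preformed complex between 50 nM HP1-beta and 50 nM biotinylated H3K9me3 peptide was read by AlphaScreen. Buffer was PBS pH 7.4 with 0.01% Tween-20. Incubations ran 30 min at room temperature, with 10 ug/mL donor/acceptor beads.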
JMJD2A Tudor inh – qHTS Assay for Inhibitors of JMJD2A-Tudor Domain; Lysine-specific demethylase 4A (Homo sapiens), O75164; AlphaScreen JMJD2A-Tudor / H3K4me3 peptide binding; 4.4% of 390,000 active; AID 504339, 2011; Potency, µM (series often up to 114 µM), for the others: at the top dose activity change, negative = inhibition, most hits filed as inhibitors; also: % is scaled to controls: 0 for no effect and ±100 for the full control effect; nearly all actives have a fitted effect of over 50% in size
L3MBTL1 inh – qHTS Assay for the Inhibitors of L3MBTL1; AlphaScreen L3MBTL1–H3K9me1 peptide binding; Potency, µM (series often up to 57.1 µM), without a hit: top-dose activity, negative = inhibition, hits mostly inhibitors; 0.66% of 230,000 active; also: % is scaled to controls: 0 for no effect and ±100 for the full control effect; nearly all actives have a fitted effect of over 60% in size
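Read-out is AlphaScreen signal from streptavidin donor and nickel chelate acceptor beads (10 ug/mL final each) bridging L3MBTL1 (50 nM) and biotinylated K9-monomethylated H3(1-15) peptide (75 nM), after 30 min compound exposure at room temperature.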
G9a block – qHTS Assay for Inhibitors of Histone Lysine Methyltransferase G9a; Potency, µM (series often up to 102 µM), for inactives: at the highest dose activity, negative = inhibition, most hits filed as inhibitors; 8.8% of 350,000 active; Histone-lysine N-methyltransferase EHMT2 (Homo sapiens), Q96KQ7; AID 504332, 2011; G9a H3K9 monomethylation, AlphaScreen, 2 h; also: % is scaled to controls: 0 for no effect and ±100 for the full control effect; nearly all actives have a fitted effect of over 75% in size
Target sequence (Q96KQ7 913-1193 limits assumed): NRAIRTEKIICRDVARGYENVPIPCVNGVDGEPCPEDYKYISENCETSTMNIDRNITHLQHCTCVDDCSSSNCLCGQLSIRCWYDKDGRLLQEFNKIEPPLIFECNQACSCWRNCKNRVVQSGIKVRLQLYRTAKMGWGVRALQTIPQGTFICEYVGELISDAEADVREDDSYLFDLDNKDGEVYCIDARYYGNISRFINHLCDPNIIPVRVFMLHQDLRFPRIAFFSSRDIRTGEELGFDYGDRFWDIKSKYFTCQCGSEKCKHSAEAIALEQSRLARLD
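Step 1: enzyme (final 20 nM) with compound, 15 min RT. Step 2: substrate peptide 500 nM and SAM 20 uM, 2 h RT. Step 3: anti-H3K9me1 antibody and AlphaScreen beads, 10 min, then plate read.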
Active calls of the source: *; [ ] = dose if it differs, or a comment. Calls follow the shape of the dose curve; as a rule, active = well fitted curve in the direction sought with a large enough effect; inconclusive = small, poorly fitted or top-dose-only effect, or another doubt; inactive = no such curve, though single readings can be large; an effect the other way counts as inactive or inconclusive. Potency is read from the fitted curve at half-maximal effect.

CN(C)CCOC1c2ccccc2CCc2ccc3ccccc3c21 (stereo not given) was read as HP1b binding inh inconclusive and JMJD2A Tudor inh 32µM*.
Screening CN(C)C(CNC(=O)c1cnc(Cl)c(Cl)c1)c1ccccc1 (stereo not given) returned Sfp PPTase inh inconclusive, BAZ2B inh 56µM*, HP1b binding inh inconclusive, JMJD2A Tudor inh 20µM* and G9a block inconclusive.
For COCCCNCCOc1cc(C(C)C)ccc1C the results were Sfp PPTase inh -12%, BAZ2B inh 79µM*, HP1b binding inh inconclusive, JMJD2A Tudor inh 3.2µM*, L3MBTL1 inh 23% and G9a block inconclusive.
Screening CCOC(=O)CC(NC(=O)Cn1nnc(-c2ccc(C(F)(F)F)cc2)n1)c1ccc(C)cc1 (stereo not given) returned BAZ2B inh -12%, HP1b binding inh 16%, JMJD2A Tudor inh -20% and G9a block 3%[59 µM].
Screening Cn1ccc2cc(-c3ccc4ncnc(NCc5cccc(F)c5)c4c3)ccc21 returned BAZ2B inh -37%, L3MBTL1 inh -7% and G9a block -23%[12.7 µM].
Screening Clc1ccc2nc(N3CCNCC3)nc(-c3ccccc3)c2c1 returned Sfp PPTase inh -25%, BAZ2B inh 30%, HP1b binding inh 99%, JMJD2A Tudor inh 22%, L3MBTL1 inh 20% and G9a block 18%[59 µM].
O=C(Nc1ccc(Br)cc1F)c1ncoc1-c1ccco1 was read as BAZ2B inh -8%, HP1b binding inh 17%, JMJD2A Tudor inh -2% and G9a block 2%[12.7 µM].
Screening COc1ccc(C(=S)N2CCN(c3cccc(Cl)c3)CC2)c(OC)c1 returned Sfp PPTase inh 18µM*, BAZ2B inh inconclusive, HP1b binding inh inconclusive, JMJD2A Tudor inh inconclusive, L3MBTL1 inh -19% and G9a block 10µM*.
Screening CCOC(=O)c1oc2ccc(CNC(C)(C)C)c(Cl)c2c1C returned Sfp PPTase inh -7%, BAZ2B inh 50µM*, HP1b binding inh -33%, JMJD2A Tudor inh 10µM*, L3MBTL1 inh 1% and G9a block 8.9µM*.
Cc1ccc(NCC(=O)Nc2ccc(Br)cc2)cc1C was read as Sfp PPTase inh 15%, BAZ2B inh inconclusive, HP1b binding inh 37%, JMJD2A Tudor inh -15% and G9a block 56µM*.
`COc1ccc(Sc2ccccc2CN(C)C)cc1OC` gave Sfp PPTase inh 8%, BAZ2B inh -3%, HP1b binding inh 53%, JMJD2A Tudor inh -10%, L3MBTL1 inh -6% and G9a block -11%[59 µM].
O=C(CN1C(=O)/C(=C2/SC(=S)N(CCS(=O)(=O)O)C2=O)c2ccccc21)Nc1cccc(C(F)(F)F)c1 was read as HP1b binding inh 10µM*, JMJD2A Tudor inh 13µM* and L3MBTL1 inh inconclusive.
CC(=O)Nc1ccc(SCC(=O)Nc2ccccc2-c2ccccc2)cc1 was read as Sfp PPTase inh 1%, BAZ2B inh inconclusive, HP1b binding inh 53%, JMJD2A Tudor inh -15%, L3MBTL1 inh -1% and G9a block -5%[59 µM].
For COc1ccc(C(=O)N2CCc3cc(OC)c(OC)cc3C2COc2ccc3c(C)cc(=O)oc3c2)c(OC)c1 (stereo not given) the results were BAZ2B inh 5%, HP1b binding inh 34%, JMJD2A Tudor inh -2% and G9a block 10%[59 µM].

Compound activity deposited in PubChem BioAssay by National Center for Advancing Translational Sciences (NCATS).
